Screening results: PubChem BioAssay, National Center for Advancing Translational Sciences (NCATS)
Hits are enriched below; roughly 7.6% of the tested compounds scored in any of these assays.
Tau fil binding: tau filament binding; 71,000 tested, 2% active; AID 596; recombinant tau filaments, thioflavin S fluorescence, 15 h; filaments grown with octadecylsulfate alongside compound; Potency, µM (titrated, usually from 57.1 µM), for the others: at the top dose activity change, negative = inhibition; P10636;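 note: % is set by controls: 0 for no effect and ±100 for the full control effect; actives lower thioflavin S fluorescence by blocking filaments or displacing dye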
Target sequence (P10636 whole entry, looked up): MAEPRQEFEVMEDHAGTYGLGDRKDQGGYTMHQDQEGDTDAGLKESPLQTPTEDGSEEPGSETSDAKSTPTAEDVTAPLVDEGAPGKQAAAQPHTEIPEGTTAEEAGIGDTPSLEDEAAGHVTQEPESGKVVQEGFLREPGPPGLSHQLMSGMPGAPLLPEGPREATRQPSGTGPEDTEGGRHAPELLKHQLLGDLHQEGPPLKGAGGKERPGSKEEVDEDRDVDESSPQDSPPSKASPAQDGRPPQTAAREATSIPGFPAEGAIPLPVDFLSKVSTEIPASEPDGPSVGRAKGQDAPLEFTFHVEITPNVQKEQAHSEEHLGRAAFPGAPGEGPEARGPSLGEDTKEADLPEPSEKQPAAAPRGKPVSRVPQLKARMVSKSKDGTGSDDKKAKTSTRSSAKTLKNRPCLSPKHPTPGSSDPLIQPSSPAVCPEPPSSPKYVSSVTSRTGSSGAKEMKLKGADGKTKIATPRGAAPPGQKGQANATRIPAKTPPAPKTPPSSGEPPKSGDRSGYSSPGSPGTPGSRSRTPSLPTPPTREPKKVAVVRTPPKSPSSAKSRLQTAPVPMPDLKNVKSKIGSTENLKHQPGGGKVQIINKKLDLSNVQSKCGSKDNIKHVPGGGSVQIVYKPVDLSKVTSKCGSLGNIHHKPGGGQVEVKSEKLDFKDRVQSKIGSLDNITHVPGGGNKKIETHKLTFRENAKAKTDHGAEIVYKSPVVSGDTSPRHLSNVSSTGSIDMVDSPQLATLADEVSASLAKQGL
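His-tagged recombinant human tau (exons 2, 3, 10; 1 uM final) fibrillized with 30 uM sodium octadecylsulfate, 15 h at 37 C, in pH 7.4 HEPES buffer with 10 uM thioflavine S and 5 mM DTT. Reduced ThS fluorescence (450/510 nm) marks activity.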
ERK AVP inh: inhibitors of vasopressin-stimulated ERK signaling pathway; HEK293-V1b, vasopressin-stimulated pERK AlphaScreen; AID 995; 72,000 tested, 0.99% active; Potency, µM (doses to about 57.5 µM), without a hit: at the highest dose activity, negative = inhibition, usual class: inhibitors; note: % is set by controls: 0 for no effect and ±100 for the full control effect; nearly all actives have a fitted effect of over 55% in size
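Overnight-seeded V1b-HEK293 cells in 1% FBS got compound, then vasopressin (25 nM final, 5 min, 37C), then lysis buffer. AlphaScreen detection of phospho-ERK; activity normalized to basal and full-stimulation controls.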
HEK293 cAMP cs: counter-screen for TSHR agonists: cAMP increase in parental HEK293 | parental HEK293 CNG cAMP sensor, membrane potential fluorescence | Potency, µM (highest dose often 57.1 µM), for inactives: top-dose activation, hits mostly activators | 73,000 tested, 2.5% active | AID 938; note: % of control where 0% means no effect; nearly all actives have a fitted effect of over 55% in size
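Counterscreen for endogenous-receptor signalling: CNG-channel HEK 293 cells report cAMP rise by membrane depolarization. After 60 min dye equilibration with 100 uM RO 20-1724, compounds incubated 30 min before bottom-read fluorescence at 590 nm.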
TSHR agonist: TSH receptor (human) agonism; HEK293-CNG-TSHR cells (CNG channel as cAMP sensor), membrane potential dye, cAMP; Potency, µM (highest dose often 57.1 µM), for the others: at the highest dose activation, actives largely listed as activators; 73,000 tested, 0.48% active; AID 926; active = well fitted activation curve with a large enough effect in the main read-out, with a control signal flat, not every such curve was filed as active; inconclusive = small, poorly fitted or top-dose-only effect, or a change in a side signal; inactive = no such curve, though single readings can be large or run the other way; % of control where 0% means no effect;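 note: the control signal comes from parental cells without the receptor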
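HEK 293 cells stably expressing TSHR and a modified CNG channel, with CNG-only parental cells as counterscreen, were preloaded 60 min at room temperature with membrane potential dye containing 100 uM RO 20-1724. Compound exposure was 30 min, and depolarization was read as fluorescence at 590 nm.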
CRE-bla Fsk: modulators of forskolin-stimulated CRE signaling in CHO cells | AID 662 | 71,000 tested, 2.5% active | CHO CRE-bla reporter (cAMP response element driving beta-lactamase), forskolin EC10, beta-lactamase ratio | Potency, µM (highest dose often 38.2 µM), without a hit: at the top dose activity change, negative = inhibition, hits mostly activators; active = well fitted activation curve with a large enough effect in the signal ratio, with a control signal flat, not every such curve was filed as active; inconclusive = small, poorly fitted or top-dose-only effect, or effect the other way, or a change in a side signal; the % refers to the signal ratio; note: % of control where 0% means no effect
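Modulation of forskolin-driven signalling is measured in CHO cells carrying a CRE-controlled beta-lactamase reporter. Cells are stimulated with EC10 NKH 477 in the presence of titrated compound for 3 h at 37 °C, then loaded with CCF4 for 2 h at room temperature.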
An asterisk follows results filed as active; [ ] = another dose, or the depositor's remark. Unless noted, calls come from the whole dose curve; as a rule, active = well fitted curve in the direction sought with a large enough effect; inconclusive = small, poorly fitted or top-dose-only effect, or another doubt; inactive = no such curve, though single readings can be large; an effect the other way counts as inactive or inconclusive. Potency is the fitted concentration of half-maximal effect.

Screening CC1CCC2C(=O)N3C(CCC(C)[C@@H]3c3ccc(-c4ccco4)cc3)C(=O)N2C1c1cccc(N2CCCC2=O)c1 (stereo not given in full) returned ERK AVP inh 22.3%[11.5 µM], HEK293 cAMP cs -0.8%[11.4 µM] and TSHR agonist -8.2%[11.4 µM].
`COc1cccc(-c2nc(NCc3ccc(OC)cc3OC)c3ccccc3n2)c1` gave Tau fil binding 80.5%, ERK AVP inh -13.6%, HEK293 cAMP cs inconclusive, TSHR agonist inconclusive and CRE-bla Fsk 18.5%.
Screening Cn1cccc1C(=O)N1CCC2(CCN(C(=O)Nc3cccc(F)c3)CC2)CC1 returned Tau fil binding 7.9%, ERK AVP inh 0.3%, HEK293 cAMP cs -3.8%, TSHR agonist -4.2% and CRE-bla Fsk -7.1%.
For Clc1ccc(OCCCc2nc(-c3cccnc3)no2)c(Cl)c1 the results were Tau fil binding 28.4%, ERK AVP inh 40.2%, HEK293 cAMP cs 15.8µM*, TSHR agonist inconclusive and CRE-bla Fsk -7.0%.
For CC1CCN(C(=O)CSc2nnc(-c3cc4ccccc4cc3O)n2Cc2ccco2)CC1 the results were Tau fil binding 9.0%, ERK AVP inh -2.5%, HEK293 cAMP cs 23.3%, TSHR agonist 25.1µM* and CRE-bla Fsk -12.3%.
Screening COc1cc(-c2nnc(SCC(=O)N3CCCC3)o2)cc(OC)c1OC returned Tau fil binding 25.7%, ERK AVP inh -16.2%, HEK293 cAMP cs 3.6%, TSHR agonist -1.8% and CRE-bla Fsk inconclusive.
Screening CSc1nc(N(CCO)CCO)c2sc3nc(-c4ccco4)c4c(c3c2n1)CCC4 returned Tau fil binding -5.6%, ERK AVP inh inconclusive, HEK293 cAMP cs 25.1µM*, TSHR agonist inconclusive and CRE-bla Fsk inconclusive.
CCOC(=O)CCN(Cc1cccs1)S(=O)(=O)c1ccc(F)cc1 was read as Tau fil binding 1.2%, ERK AVP inh 0.4%, HEK293 cAMP cs 12.6µM*, TSHR agonist inconclusive and CRE-bla Fsk 13.1%.
For O=C(c1ccc(Cl)s1)N1CCc2ccccc21 the results were Tau fil binding 7.6%, ERK AVP inh 1.6%, HEK293 cAMP cs 27.2%, TSHR agonist 15.8µM* and CRE-bla Fsk 9.0%.
Screening Nc1cccc(C(=O)Nc2ccccc2Cl)c1 returned Tau fil binding -12.1%, ERK AVP inh -13.8%, HEK293 cAMP cs -1.9%, TSHR agonist -5.7% and CRE-bla Fsk 1.9%.
`O=C(c1ccc(Cl)s1)N1CCN(c2ccccc2)CC1` gave Tau fil binding -11.2%, HEK293 cAMP cs 28.4%, TSHR agonist 1.1% and CRE-bla Fsk 12.6µM*.
For CC#C[C@@]1(O)CC[C@H]2[C@@H]3CCC4=CC(=O)CCC4=C3[C@H](c3ccc(N(C)C)cc3)C[C@]21C the results were Tau fil binding -27.7%[25.6 µM], ERK AVP inh -11.7%[25.7 µM], HEK293 cAMP cs -9.1%[25.6 µM], TSHR agonist -9.5%[25.6 µM] and CRE-bla Fsk 0.3%[17.1 µM].
`CC1CCC2C(=O)OC(CO)CN2C1c1ccc(Br)cc1` (stereo not given) gave ERK AVP inh -9.2%[11.5 µM], HEK293 cAMP cs 15.5%[11.4 µM] and TSHR agonist 4.6%[11.4 µM].
Screening O=C1CCC(C(=O)Nc2cccc3ccccc23)N1 (stereo not given) returned Tau fil binding 1.6%, ERK AVP inh -8.2%, HEK293 cAMP cs -0.2%, TSHR agonist -5.9% and CRE-bla Fsk -5.8%.
For Cc1nc2cnc(N(C)C)nc2n(-c2ccccc2)c1=O the results were Tau fil binding -5.5%, ERK AVP inh -25.5%, HEK293 cAMP cs 15.9%, TSHR agonist 6.0% and CRE-bla Fsk 10µM*.
`COc1ccccc1-c1cncnc1NCc1ccccc1` gave Tau fil binding 8.2%, ERK AVP inh -9.1%, HEK293 cAMP cs inconclusive, TSHR agonist inconclusive and CRE-bla Fsk -9.9%.
CC(C)c1cccc2nc3c(c([Si](C)(C)C)c12)Cn1c-3cccc1=O was read as Tau fil binding 31.6µM*, ERK AVP inh 34.9%, HEK293 cAMP cs 12.6µM*, TSHR agonist inconclusive and CRE-bla Fsk 12.6µM*.
`COC(=O)c1cc2c([nH]c3ccccc32)c(C)n1` gave Tau fil binding 13.9%, ERK AVP inh 31.6µM*, HEK293 cAMP cs 5.3%, TSHR agonist 0.8% and CRE-bla Fsk 22.2%.
